Results reported in publication PMC13494018.

B1: d3r1_design_ppi_418_dldesign_0_cycle1_af2pred (protein)
chain: DKNEAIKNTLKGAEKAVKELKKEAIKDPEKAEEYAKRAEEIAKAAKELAKQGTEEAKEEAKKVEKEAKEAKKEAKKVVEEKKKKE
B2: d3r1_design_ppi_340_dldesign_0_cycle1_af2pred (protein)
chain: EKEKVRKEAEKAIKKAKAAAKAAKAGKDLKAAEKAVKEAAKAAKAAVEAGDPELAEKVAKAAQEASTALNAALSKRLAA
B3: d3r1_design_ppi_728_dldesign_0_cycle0_af2pred (protein)
chain: SLKESVDKKVEKLKEEAKKLAKYDPELAKKAIEYAEKAKKAKTLEEAGKYANKASEYIEEAEKKAKEKKEEEAK
B4: d3r1_design_ppi_576_dldesign_0_cycle1_af2pred (protein)
chain: GEEEEKAKETIKKMEELAKKGAENPEKGKEYVAEAMRIGRETAKELSEEVGEKVLKKAEEIASEAMKKVLENKKKLA
B5: d3r1_design_ppi_687_dldesign_0_cycle0_af2pred (protein)
chain: MKKEEEEKKKKEKLKKKVEEKKEELKELKKAKEELEKAIEKLKPLAEKDPRIKANAEAAKKAAEEELKKKEEELEKLKKELE
B6: d3r1_design_ppi_648_dldesign_0_cycle0_af2pred (protein)
chain: GEEAAKKSKEAEKALEEAKKILKEGGKEGEEKAKKLVEEKVKELKKWGKETGTGGEALAKILKEEFEKAKKEK
B7: d3r1_design_ppi_541_dldesign_0_cycle1_af2pred (protein)
chain: MEEEKKKIEEEIEEVKEALKEAEKLFAKDPVAGAKYAENLAIALKKRGLSEEAINLAKEAAEKLKAEAEKVKAA
B8: d3r1_design_ppi_404_dldesign_0_cycle0_af2pred (protein)
chain: SMTEIAQKAYEKAEEARKKMLKKAEEDPEARPKLPEIEALMKEAREKAVSAVVELLTKGESEEEAMKKAEEIIEEAKKEAEKIMK
B9: d3r1_design_ppi_677_dldesign_0_cycle1_af2pred (protein)
chain: MEEKKKKIDEKLILAGELAKKNGLLGEIVAKKAIEEGRKAGITEFSEEAVEALKIAFAAGAAARAALAAALA
B10: d3r1_design_ppi_688_dldesign_0_cycle1_af2pred (protein)
chain: AVENAKKAAEQATKALKAYATEEEKEEAEKKGKEFKKLAEEAKADPSKAEEVLNKLLKEAKEYDKKLEEKEKKEKEE
B11: d3r1_design_ppi_578_dldesign_0_cycle0_af2pred (protein)
chain: MEELEEARKRADELEKEVKKLEPLFKEASKEAAELAENAKKAIEAAKKFIEDKSQIELAQRAVDQAEKNLKLAKELMEKILKEK
B12: d3r1_design_ppi_418_dldesign_0_cycle0_af2pred (protein)
chain: SEAEAVKATLKGAKETVKELKKEAEKNPEKAEEYAKEAEKIAKAAEKLAEKSSEEAKKEAKEVKEEAKEAKKLAKKIIEEKKAKE
B13: d3r1_design_ppi_578_dldesign_0_cycle1_af2pred (protein)
chain: MEELEEAKKRAEELKKEVEENKEKFKEASKEAQELADNSLKAIKAAFKYIEEKEEVENAKRAVEVAEENYKKAKELAEKLLKEK
B14: d3r1_design_ppi_595_dldesign_0_cycle1_af2pred (protein)
chain: DLFKKGIEEAEKAYKKYPKLGLAVAQLVLAKYFLEAAKKSTPEEAKNYLEAAKLALEKSKELLKEVEAKLKAE
B15: d3r1_design_ppi_608_dldesign_0_cycle1_af2pred (protein)
chain: ATEEAKKYAEKAKELAKKAEEAAKKEGVEAGEEYLEKAKEEVLKAYKYAAESGDEEAKKAAEEALEAVEKAEKEIEKIKKEKE
B16: d3r1_design_ppi_404_dldesign_0_cycle1_af2pred (protein)
chain: NKVEVAQKAYDKAKEAKEKMIKEAKENPEAKPKIPEIEALMKKAQEEAVGKAVELLDKGATPEEALKAAEKIIKEAEKKAKEIIE
B17: d3r1_design_ppi_369_dldesign_0_cycle1_af2pred (protein)
chain: AVPAELREILSKQALAKMEELEKEAKEKADTPEGLEVMEEAAEWFREAAKGLRAAGDEETAKKMEEKAKELEELAKEKKEK
B18: d3r1_design_ppi_688_dldesign_0_cycle0_af2pred (protein)
chain: MEELAEKAAKTASAALKEYATEEEKEEAEKKSKEFEKLAEEGKKNPEKAEEVLKELLEKAKEYQKKLEEKEKKEKEE
B19: d3r1_design_ppi_589_dldesign_0_cycle1_af2pred (protein)
chain: MEEDAKKAQEVADLLAKTAATGPAYADEAIAKTAEVLGPYFAEKLKKAIAAGPEEVKKMYDIVKQHAENIKAA

Target: VTCN1, Q7Z7D3
Sequence (Q7Z7D3 whole entry): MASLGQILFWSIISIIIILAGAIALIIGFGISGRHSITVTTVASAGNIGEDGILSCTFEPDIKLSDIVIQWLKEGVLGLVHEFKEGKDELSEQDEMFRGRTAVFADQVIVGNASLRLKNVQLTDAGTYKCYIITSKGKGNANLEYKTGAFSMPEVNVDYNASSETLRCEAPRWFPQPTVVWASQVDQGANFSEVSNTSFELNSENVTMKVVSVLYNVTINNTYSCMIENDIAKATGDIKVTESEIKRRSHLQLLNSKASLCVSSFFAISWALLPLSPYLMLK

Binding in a display sort, inactive:
B1 not found
B2 not found
B3 not found
B4 not found
B5 not found
B6 not found
B7 not found
B8 not found
B9 not found
B10 not found
B11 not found
B12 not found
B13 not found
B14 not found
B15 not found
B16 not found
B17 not found
B18 not found
B19 not found
